# Results as given in PubChem BioAssay (NCI).
# About 79,000 compounds went through this panel and 15% of them were active in at least one assay; those are over-represented in the sample as a whole. Unmarked numbers belong to inactive results. The source made the active and inactive calls. Cut-off read from the data, not from the text of the source: active = growth inhibition above about 70%; inactive = the rest.
# How the values were obtained:
# [1] = NCI Yeast Anticancer Drug Screen. Data for the rad50 strain (AID 155);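 note: 0% = growth of vehicle-only cultures of the same strain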; conditions: S. cerevisiae rad50 strain growth inhibition; at 50.0 µM; hits give high values
# Method in brief: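 DNA repair mutant yeast, compound exposure, growth read-out; inhibition is taken relative to vehicle.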
# [2] = NCI Yeast Anticancer Drug Screen. Data for the mec2-1 strain (AID 157); conditions: S. cerevisiae mec2-1 strain, at 50.0 µM, hits give high values
# Method in brief: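 Cells of the genetically defined mec2-1 yeast strain are incubated with test compound. Inhibition of growth is calculated against vehicle-treated controls.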
# [3] = NCI Yeast Anticancer Drug Screen. Data for the sgs1 mgt1 strain (AID 161);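 note: 0% = growth of cultures given vehicle only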; conditions: S. cerevisiae sgs1 mgt1 strain, at 50.0 µM, hits give high values
# Method in brief: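 Mutant yeast exposed to compound; growth scored against vehicle-only wells.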
# [4] = NCI Yeast Anticancer Drug Screen. Data for the cln2 rad14 strain (AID 165);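 note: 0% = growth equal to vehicle treated cultures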; conditions: S. cerevisiae cln2 rad14 strain, at 50.0 µM, hits give high values
# Method in brief: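 The screen exposed genetically defined yeast (cln2 rad14) to test compounds and scored growth inhibition relative to vehicle-treated controls.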
# [5] = NCI Yeast Anticancer Drug Screen. Data for the bub3 strain (AID 167); conditions: S. cerevisiae bub3 mutant strain, at 50.0 µM, hits give high values
# Method in brief: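 In this screen, a yeast mutant lacking normal mitotic checkpoint function is challenged with compound. Relative growth versus vehicle gives the inhibition value.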
# [6] = NCI Yeast Anticancer Drug Screen. Data for the mlh1 rad18 strain (AID 175); conditions: S. cerevisiae mlh1 rad18 strain growth inhibition; at 50.0 µM; hits give high values
# Method in brief: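 Compound-treated yeast growth, normalised to vehicle controls. Strain bears defined DNA repair mutations.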
SMILES,growth inhibition [1] [%],growth inhibition [2] [%],growth inhibition [3],growth inhibition [4],growth inhibition [5],growth inhibition [6]
COc1ccc(C(=O)CC(C#N)c2ccccc2Cl)cc1 (stereo unspecified),19.8,39,41.2%,13.1%,64%,8.6%
CC1(C)CC(=O)OC/C=C\CC(Cc2ccccc2)C(=O)C1 (stereo unspecified),4.6,15.2,-12.3%,6.8%,12.2%,1.9%
c1ccc2c(c1)cc1ccc3cc4ccccc4c4nnc2c1c34,-23.1,-7.3,-10.2%,-16.8%,-11.9%,-14.6%
Cc1c(C(=O)Nc2ccc(Cl)c(C(F)(F)F)c2)oc2cc(O)ccc2/c1=N\NC(N)=S,-12.3,-14.4,-23.6%,-7.85%,-7.35%,-17.4%
NCC(O)C(F)(F)F (stereo unspecified),-5.2,-7.9,-27.3%,-15.1%,1.75%,-14.5%
O=C1CN2C(c3ccccc3)=NN(c3ccc([N+](=O)[O-])cc3)C2(c2ccccc2)c2cc(Cl)ccc2N1CC1CC1 (stereo unspecified),25.6,-10.9,-7.4%,20.9%,11.2%,23.4%
O=C(Nc1ccccc1)Oc1ccc(C2CCCCC2)cc1,14.7,22.1,8.2%,0.95%,23.3%,54.6%
O=c1oc2ccc(Cl)cc2n1CN1CCOCC1,1.9,-26.9,1.95%,12.8%,-34.2%,5.55%
CCCCOc1ccccc1C(=O)OC,23.9,5.55,21.8%,-0.6%,9.4%,18.5%
Cc1cc2ccccc2n1CC(=O)N1CCCC1,-14.8,-28.6,-23.6%,0.8%,15.9%,-11.8%
O=C(Oc1c([N+](=O)[O-])cc(-c2ccccc2)cc1[N+](=O)[O-])c1ccccc1,22.7,18.1,9.05%,13.1%,20.1%,35.6%
COc1cc(Cl)ccc1NC(=O)Oc1ccc2ccccc2c1,11.8,14.2,13%,9.2%,14.4%,9.4%
Cc1ccc(Br)c2c1CCC2=O,1.85,-5.05,0.9%,-52.5%,-23%,1.65%
COc1cc(/C=C/C(=O)NCCCCN)ccc1O,19.6,8.9,21.8%,9.6%,13%,19.7%
C[n+]1ccccc1C(=O)O,29.3,28.9,50.4%,26.6%,31.3%,40.4%
C=CCNC(=O)ON1C(=O)CCC1=O,-19.8,3.05,-35.6%,-8.65%,-22.9%,-39.5%
CN(CCO)CC(O)Cn1cnc2c(N)ncnc21 (stereo unspecified),-12.5,-17.8,-31.5%,10.7%,-19.4%,19.8%
N=S(=O)(c1ccccc1)c1ccccc1[N+](=O)[O-] (stereo unspecified),41.4,17.9,56%,49.5%,19.5%,57.2%
O=C1CC2C1C1C=CC2n2c(=O)n(-c3ccccc3)c(=O)n21 (stereo unspecified),-11.6,9.05,13.5%,6%,2.2%,15.4%
CCCC(=O)Oc1ccc(Cl)cc1,12.9,-4.45,1.35%,20.1%,1.45%,-6.65%
COc1ccc(Cc2nnc(SC)n2-c2ccc(F)cc2)cc1OC,8.7,-8.25,21%,6.15%,25.2%,16.6%

SMILES,growth inhibition [1] [%],growth inhibition [2] [%],growth inhibition [3],growth inhibition [4],growth inhibition [5],growth inhibition [6]
C=C(Cl)C(Cl)(CBr)CCC(Cl)C(C)C (stereo unspecified),65,15.5,85.2% (active),73.7% (active),75.6% (active),72% (active)
CN=C1C=C(/N=C2/C=C(N/C(=C\C#N)C(C)(C)O)OC2(C)C)OC1(C)C,-10.6,-5.3,13.6%,7.1%,23.9%,28.6%
O=C(NCCCl)Oc1cccn(C(=O)NCCCl)c1=O,7.15,9.7,-2.55%,9.1%,0.65%,-0.8%
COC1/C=C\OC2(C)Oc3c(C)c(O)c4c(c3C2=O)C(=O)C(Br)=C(NC(=O)/C(C)=C\C=C/C(C)C(O)C(C)C(O)C(C)C(OC(C)=O)C1C)C4=O (stereo unspecified),16.1,13.8,22.4%,22.2%,14.8%,20.5%
COC(=O)[C@]1(C)CCC[C@@]2(C)C1CC[C@@]13C=C(C(C)C)[C@@H](CC1=O)CC23 (stereo partly specified),10.7,4.7,-1.7%,32.7%,26.4%,19.1%
COC(=O)c1cccc2c1Cc1cc(N)ccc1-2,-7.9,-16.8,-19.6%,-21.4%,9.7%,-12.2%
O=c1cc(CC(O)(C(F)(F)Cl)C(F)(F)Cl)[nH]n1-c1ccccc1,-27.9,4.05,-7.75%,11.4%,-22.1%,-5.65%
N#Cc1ccc([N+](=O)[O-])n1CCO,9.7,8.7,35%,-0.05%,15.6%,19.3%
CCCCCC/C(C)=N\NC(N)=O,29.9,14.4,11.6%,12.4%,-0.95%,-23.1%
C=C1C(=O)O[C@@H]2[C@H]3O[C@]3(C)CCC=C(C)CC[C@@H]12,-2.7,-7.05,2.15%,9.05%,-11.8%,-6.75%
CCOc1ccc2nc(NC(=O)C(=O)C(C#N)CC(C)(C)C=O)sc2c1 (stereo unspecified),-13.8,-22.8,-17.6%,7.7%,-12.6%,-28.1%
Cc1cc(=O)[nH]c(N/N=C/c2ccc(O)cc2)n1,-28.9,-44.5,-14.7%,2.65%,-30.4%,-26.8%
COC(=O)N1CC2CC=CC(C2)c2ccccc21 (stereo unspecified),-13.9,-37.5,-1.35%,5.15%,16.1%,-9.4%
CC1=NNC(c2ccco2)C1 (stereo unspecified),10.2,5.6,12.8%,18.1%,11.9%,5.7%
CC(C)(c1ccc([N+](=O)[O-])cc1)[N+](=O)[O-],11.1,10.3,1.6%,-7.4%,-11.8%,-4.55%
CC1=C(/C=C/C(C)=C\c2cc(C)cc(=O)o2)C(C)(C)CCC1,23.1,-1.5,8.7%,-26.6%,5.75%,16.9%
CN(/N=C\c1ccc([N+](=O)[O-])cc1)C(=O)c1ccccc1,-6.85,-4.15,14.6%,-33.6%,19.4%,-7.35%
OC1CCC2CCCC2C1 (stereo unspecified),1.6,-1.7,-2.2%,1%,-8.6%,-1.2%
COc1ccc(OC)c(N=Cc2cccs2)c1,14.6,5.95,20.9%,15.1%,16.2%,22.1%
O=C(O)c1ccc(N=C=S)cc1O,-1.95,-8.75,-2.1%,-12.8%,3.8%,-1.8%
